According to PubChem BioAssay (NCATS):
Records with an inconclusive call do not appear. Activity calls are given as the source filed them. Calls come from the whole dose curve; as a rule, active = well fitted cell-killing curve with a large enough effect; inconclusive = small, poorly fitted or top-dose-only effect, or effect the other way; inactive = no such curve, though single readings can be large or run the other way.

Experiment: Quantitative High-Throughput drug screen in 47 multiple myeloma cell lines against the NCATS MIPE library collection: OCIMY1_PLB cell viability assay (AID 1918979); note: nearly all actives have a fitted effect of over 35% in size
Conditions: OCI-MY1 myeloma viability, CellTiter-Glo ATP, 48 h; series mostly up to 45.8 µM; viability: at the top concentration
Procedure, shortened: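 MIPE 4.0 approved/investigational drugs; 500 cells/well; 48 h 37 °C humidified 5% CO2; CTG luminescence readout; DMSO = 100%, media = 0% viability.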
Potency is the fitted concentration of half-maximal effect.

| Structure (SMILES) | viability | Potency |
| --- | --- | --- |
| CC#CCn1c(N2CCC[C@@H](N)C2)nc2c1c(=O)n(Cc1nc(C)c3ccccc3n1)c(=O)n2C | 100% (inactive) | – |
| CCc1ccc(C=C2SC(=S)NC2=O)cc1 | 107% (inactive) | – |
| COc1cccc([C@@H](C)NCCCc2ccccc2Cl)c1 | 140% (inactive) | – |
| Cc1c(O)cccc1C(=O)N[C@@H](CSc1ccccc1)[C@H](O)CN1C[C@H]2CCCC[C@@H]2C[C@@H]1C(=O)NC(C)(C)C | – | 20.9 µM (active) |
| CC(C)(C)OC(=O)N[C@H]1CCCCCC=C[C@@H]2C[C@@]2(C(=O)NS(=O)(=O)C2CC2)NC(=O)[C@@H]2C[C@@H](OC(=O)N3Cc4cccc(F)c4C3)CN2C1=O | 95.9% (inactive) | – |
| COc1ccc(-c2nc(N3CCOCC3)c3sc(CN(C)c4ncc(C(=O)NO)cn4)cc3n2)cn1 | – | 0.0059 µM (active) |
| N[C@@]1(C(=O)O)CS(=O)(=O)[C@H]2[C@H](C(=O)O)[C@H]21 | 121% (inactive) | – |
| C[C@]12CCC3c4ccc(O)cc4CCC3C1CCC2=O (stereo not given in full) | 103% (inactive) | – |
| CC(C)=CC[C@@H](O)C1=CC(=O)c2c(O)ccc(O)c2C1=O | – | 1.18 µM (active) |
| CN1CCN(CCOc2cc(OC3CCOCC3)c3c(Nc4c(Cl)ccc5c4OCO5)ncnc3c2)CC1 | 124% (inactive) | – |
| Nc1ncnc2ccccc12 | 107% (inactive) | – |
| CC(C)(C)NC(=O)Nc1cccc(Nc2ncc(F)c(NC(C)(C)CO)n2)c1 | 105% (inactive) | – |
| CC(C)C(C)C=CC(C)C1CCC2C3=CC=C4CC(O)CCC4(C)C3CCC21C (stereo not given) | 129% (inactive) | – |
| NC1CCC(Nc2nc(Nc3ccc(C(=O)N4CCCCC4)cc3)c3ncn(-c4cccc(F)c4)c3n2)CC1 (stereo not given) | 125% (inactive) | – |
| Cn1cc(C=C2C(=O)Nc3cccnc32)c2ccccc21 | 104% (inactive) | – |
